This passage reports cell viability results from the supplement of paper PMC13094657.

Structures are written as SMILES. ± gives the standard deviation of the averaged measurements.
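Also: viability of the cells left after supernatant collection, read with Deep Blue dye added for 4 h, as absorbance at 570 nm minus 600 nm.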

The test system of the experiment is MDA-MB-231. Briefly: cell viability relative to vehicle unstimulated control (fraction); higher = more viable cells. Conditions: pre-treatment time: 18 h then 24 h IFNg/TNF.
Take `C=C(C)C1CC=C(C)CC1` (stereo not drawn) [(s)-(-)-limonene] (compound dose: 10 uM): the cell viability was found to be 0.944 ± 0.051.
As for `C=C(C)C1CC=C(C)[C@@H](O)C1` (single isomer, unassigned; (-)) [(-)-carveol (mixed)] (compound dose: 10 uM), the figure is 0.985 ± 0.086; as for `CC(C)=CCC/C(C)=C/CC/C(C)=C/CO` [Farnesol] (compound dose: 10 uM), 0.994 ± 0.062.
Next, `CC1(C)CC[C@]2(C(=O)O)CCC3=C([C@@H](CCl)C[C@@H]4[C@@]5(C)C[C@H](O)[C@H](O)[C@@](C)(C(=O)O)[C@@H]5CC[C@@]34C)[C@@H]2C1` [Tenuigenin] (compound dose: 10 uM): 0.983 ± 0.068; `CC(C)(O)CCC(=O)[C@](C)(O)C1[C@H](O)C[C@@]2(C)[C@@H]3CC=C4[C@@H](C[C@H](O)[C@@H](O)C4(C)C)[C@]3(C)C(=O)C[C@]12C` (stereo partly drawn) [Cucurbitacin IIb] (compound dose: 10 uM): 0.943 ± 0.021; `O=C1C[C@@H](c2ccc(O)cc2)Oc2cc(O)cc(O)c21` [Naringenin] (compound dose: 10 uM): 0.921 ± 0.013.
As for `C[C@@H]1O[C@@H](O[C@H]2[C@H](OC(=O)[C@]34CCC(C)(C)C[C@H]3C3=CC[C@@H]5[C@@]6(C)C[C@H](O)[C@H](O[C@@H]7O[C@H](CO)[C@@H](O)[C@H](O)[C@H]7O)C(CO)(CO)[C@@H]6CC[C@@]5(C)[C@]3(C)C[C@H]4O)OC[C@H](O)[C@@H]2O)[C@H](O)[C@H](O)[C@H]1O[C@@H]1OC[C@@H](O)[C@H](O[C@@H]2OC[C@](O)(CO)[C@H]2O)[C@H]1O` [Platycodin D] (compound dose: 10 uM), the cell viability was 0.609 ± 0.21.
Turning to `C=C1C(=O)[C@]23[C@H](O)[C@H]1CC[C@H]2[C@@]12CO[C@]3(O)[C@@H](O)[C@@H]1C(C)(C)CC[C@@H]2O` [Oridonin] (compound dose: 10 uM), the cell viability was 0.917 ± 0.017.
As for `CC(C)C12CCC(C)(CC1)O2` [1,4-Cineole] (compound dose: 10 uM), the figure is 0.907 ± 0.026; as for `CC(C)=CCCC(C)CCO` (stereo not drawn) [Citronellol] (compound dose: 10 uM), 1.03 ± 0.057; as for `C=C1C[C@@]23CC[C@H]4[C@@](C)(CCC[C@@]4(C)C(=O)O[C@@H]4O[C@H](CO)[C@@H](O)[C@H](O)[C@H]4O[C@@H]4O[C@H](CO)[C@@H](O)[C@H](O)[C@H]4O)[C@@H]2CC[C@]1(O[C@@H]1O[C@H](CO)[C@@H](O)[C@H](O[C@@H]2O[C@H](CO)[C@@H](O)[C@H](O)[C@H]2O)[C@H]1O[C@@H]1O[C@H](CO)[C@@H](O)[C@H](O)[C@H]1O)C3` [Rebaudioside D] (compound dose: 10 uM), 0.931 ± 0.038.
As for `COc1cc2ccc(=O)oc2cc1O[C@@H]1O[C@H](CO)[C@@H](O)[C@H](O)[C@H]1O` [Scopolin] (compound dose: 10 uM), the figure is 1.015 ± 0.0034; as for `C=C(C)[C@@H]1CC[C@]2(C)CC[C@]3(C)[C@H](CC[C@@H]4[C@@]5(C)CCC(=O)C(C)(C)[C@@H]5CC[C@]43C)[C@@H]12` [Lupenone] (compound dose: 10 uM), 0.9789 ± 0.0076.
Next, `C[C@H]1O[C@@H](O[C@H]2[C@@H](O)C[C@H](O[C@H]3[C@@H](O)C[C@H](O[C@H]4CC[C@@]5(C)[C@H](CC[C@@H]6[C@@H]5CC[C@]5(C)[C@@H](C7=CC(=O)OC7)CC[C@]65O)C4)O[C@@H]3C)O[C@@H]2C)C[C@H](O)[C@@H]1O` [Digitoxin] (compound dose: 10 uM): 0.997 ± 0.019; `CC1(C)CCCC2(C)C1CCC1(C)OCCC12` (stereo not drawn) [Ambroxide] (compound dose: 10 uM): 0.964 ± 0.053; `COC(=O)C1=CO[C@@H](O[C@@H]2O[C@H](CO)[C@@H](O)[C@H](O)[C@H]2O)[C@@H]2[C@@H](C)[C@@H](O)C[C@H]12` [Loganin] (compound dose: 10 uM): 1.05 ± 0.041.
On to `CCCCC/C=C\C=C\C(=O)O[C@H]1C(C)=C[C@]23C(=O)[C@@H](C=C(CO)[C@@H](O)[C@]12O)[C@H]1[C@@H](C[C@H]3C)C1(C)C` [3-O-(2'E,4'ZDecadienoyl) ingenol] (compound dose: 10 uM), for which the cell viability worked out at 1 ± 0.09.
Regarding `CC(C)=CCC[C@](C)(O[C@@H]1O[C@H](CO[C@@H]2O[C@@H](CO)[C@H](O)[C@H]2O)[C@@H](O)[C@H](O)[C@H]1O)[C@H]1CC[C@]2(C)[C@@H]1[C@H](O)C[C@@H]1[C@@]3(C)CC[C@H](O[C@@H]4O[C@H](CO)[C@@H](O)[C@H](O)[C@H]4O[C@@H]4O[C@H](CO)[C@@H](O)[C@H](O)[C@H]4O)C(C)(C)[C@@H]3CC[C@]12C` [Ginsenoside Rc] (compound dose: 10 uM), the cell viability came out at 0.9496 ± 0.0049.
